Laboratory results: PubChem BioAssay (Tox21)
Records with an inconclusive call do not appear. The source made the active and inactive calls. Unless noted, the call rests on the fitted dose curve; in most records, active means well fitted curve in the direction sought with a large enough effect in the repeat runs; inconclusive means weak or mixed curves; inactive means no such curve, though single readings can be large; an effect the other way counts as inactive or inconclusive.

What was measured:
[1] = qHTS assay to identify small molecule antagonists of the estrogen related receptor (ERR) signaling pathway from Tox21 library - cell viability counter screen (AID 1224834); further: nearly all actives have a fitted effect of over 30% in size; further: potency means the concentration at half of the fitted maximal effect
Method in brief: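 In this quantitative HTS format, ERR cells receive compounds in DMSO and are incubated for 17.5 h at 37 C. Live-cell protease activity is then detected with CellTiter-Fluor.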

[2] = target: Luciferin 4-monooxygenase (Photinus pyralis) (UniProt P08659); assay: qHTS assay to identify small molecule inhibitors of firefly luciferase (AID 1224835); further: nearly all actives have a fitted effect of over 25% in size; further: potency means the concentration at half of the fitted maximal effect
Chain of Luciferin 4-monooxygenase (Photinus pyralis) (P08659 whole entry, looked up): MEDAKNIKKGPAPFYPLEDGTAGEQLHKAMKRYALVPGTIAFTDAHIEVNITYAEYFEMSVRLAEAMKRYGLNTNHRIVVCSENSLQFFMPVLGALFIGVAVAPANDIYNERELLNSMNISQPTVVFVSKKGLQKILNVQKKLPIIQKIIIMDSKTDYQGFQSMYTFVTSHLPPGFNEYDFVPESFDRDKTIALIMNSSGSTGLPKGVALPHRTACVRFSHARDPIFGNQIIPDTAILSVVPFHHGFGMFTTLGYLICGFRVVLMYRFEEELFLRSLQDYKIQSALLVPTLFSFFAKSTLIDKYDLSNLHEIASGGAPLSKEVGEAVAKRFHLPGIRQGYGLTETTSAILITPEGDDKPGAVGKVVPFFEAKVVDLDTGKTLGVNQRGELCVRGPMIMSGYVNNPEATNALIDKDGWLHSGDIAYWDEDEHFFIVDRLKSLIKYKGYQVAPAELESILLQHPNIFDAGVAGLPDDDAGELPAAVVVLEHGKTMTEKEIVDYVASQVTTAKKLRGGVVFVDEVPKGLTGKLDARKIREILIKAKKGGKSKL
Method in brief: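 Biochemical qHTS: compounds run as interplate titrations against purified firefly enzyme, with D-luciferin and ATP each at its KM concentration. Light output recorded by CCD imaging.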

[3] = qHTS assay to identify small molecule agonists of the constitutive androstane receptor (CAR) signaling pathway - cell viability counter screen (AID 1224836); further: nearly all actives have a fitted effect of over 45% in size; further: potency means the concentration at half of the fitted maximal effect
Method in brief: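 Using CellTiter-Fluor, viability of HepG2 cells harbouring hCAR and CYP2B6-2.2kb was measured following 23 h incubation with a 15-concentration compound series plus PK11195 (0.75 uM final).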

[4] = target: Nuclear receptor subfamily 1 group I member 3 (Homo sapiens) (UniProt Q14994); assay: qHTS assay to identify small molecule agonists of the constitutive androstane receptor (CAR) signaling pathway (AID 1224839);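 further: HepG2 cells stably carrying human CAR and a CYP2B6 luciferase reporter; on the % scale 0 is the no-effect control and ±100 the full control effect; nearly all actives have a fitted effect of over 15% in size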
Chain of Nuclear receptor subfamily 1 group I member 3 (Homo sapiens) (Q14994 whole entry, looked up): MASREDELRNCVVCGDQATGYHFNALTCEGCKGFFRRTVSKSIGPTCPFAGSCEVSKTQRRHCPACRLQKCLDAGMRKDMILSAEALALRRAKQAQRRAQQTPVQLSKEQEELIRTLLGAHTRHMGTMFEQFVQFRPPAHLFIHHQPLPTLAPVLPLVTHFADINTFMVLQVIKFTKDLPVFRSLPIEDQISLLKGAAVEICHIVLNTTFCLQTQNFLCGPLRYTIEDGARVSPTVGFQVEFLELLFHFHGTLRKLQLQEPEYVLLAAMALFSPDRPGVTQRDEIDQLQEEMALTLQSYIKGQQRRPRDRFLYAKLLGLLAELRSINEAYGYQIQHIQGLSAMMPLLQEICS
Method in brief: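 Double-stable HepG2 cells (hCAR, CYP2B6-2.2kb) seeded 4 h before compound addition. Exposure 24 h with 0.75 uM PK11195 final. Luciferase detected by ONE-Glo.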

[5] = qHTS assay to identify small molecule antagonists of the estrogen related receptor signaling pathway with the pleiotropic PPARgamma coactivator (PGC) from Tox21 10K library - cell viability counter screen (AID 1224840; active means well fitted cell-killing curve with a large enough effect in the repeat runs, not every such curve was filed as active; further: nearly all actives have a fitted effect of over 40% in size; further: potency means the concentration at half of the fitted maximal effect)
Method in brief: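 Viability counter screen, PGC/ERR cells: 17.5 h compound exposure at 37 C, CellTiter-Fluor fluorescence endpoint.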

[6] = target: Thyrotropin receptor (Homo sapiens) (UniProt P16473); assay: qHTS assay to identify small molecule agonists of the thyroid stimulating hormone receptor (TSHR) signaling pathway (AID 1224843; calls by dose curve; further: nearly all actives have a fitted effect of over 45% in size; further: potency means the concentration at half of the fitted maximal effect; on activation: on the % scale 0 is the no-effect control and ±100 the full control effect)
Chain of Thyrotropin receptor (Homo sapiens) (P16473 whole entry, looked up): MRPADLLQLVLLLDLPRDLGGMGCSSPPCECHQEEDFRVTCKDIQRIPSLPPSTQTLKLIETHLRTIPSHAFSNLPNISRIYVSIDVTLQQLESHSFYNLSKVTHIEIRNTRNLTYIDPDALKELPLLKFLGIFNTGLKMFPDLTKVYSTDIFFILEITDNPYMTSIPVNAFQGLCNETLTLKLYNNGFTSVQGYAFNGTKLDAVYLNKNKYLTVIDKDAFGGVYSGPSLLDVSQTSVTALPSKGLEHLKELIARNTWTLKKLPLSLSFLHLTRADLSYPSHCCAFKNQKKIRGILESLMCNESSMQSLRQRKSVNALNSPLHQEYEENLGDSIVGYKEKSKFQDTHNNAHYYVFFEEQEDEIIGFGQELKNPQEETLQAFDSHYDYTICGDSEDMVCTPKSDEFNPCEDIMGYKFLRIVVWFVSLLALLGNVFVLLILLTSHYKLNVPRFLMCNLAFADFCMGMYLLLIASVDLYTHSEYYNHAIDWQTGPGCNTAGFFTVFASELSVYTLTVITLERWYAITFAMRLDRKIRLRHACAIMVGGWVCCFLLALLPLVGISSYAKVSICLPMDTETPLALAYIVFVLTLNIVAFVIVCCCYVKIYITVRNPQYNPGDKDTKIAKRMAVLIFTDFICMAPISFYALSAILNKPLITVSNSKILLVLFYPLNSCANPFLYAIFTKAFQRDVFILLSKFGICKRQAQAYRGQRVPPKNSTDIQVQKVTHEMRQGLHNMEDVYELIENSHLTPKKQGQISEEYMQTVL
Method in brief: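 Agonist-mode screen: TSHR HEK293 cells received test chemicals for half an hour at room temperature, then HTRF cAMP detection reagents for one hour prior to fluorescence measurement. Each chemical ran as a 15-concentration series, triplicated.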

[7] = qHTS assay to identify small molecule agonists of the hypoxia (HIF-1) signaling pathway - cell viability counter screen (AID 1224844; calls by dose curve; further: nearly all actives have a fitted effect of over 50% in size; further: potency means the concentration at half of the fitted maximal effect)
Method in brief: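 Same wells as the HIF-1 reporter screen; ME-180 cells carrying HRE-bla, 17 hr treatment at 37C; CellTiter-Glo luminescence read after 30 min at room temperature.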

[8] = qHTS assay to identify small molecule agonists of H2AX (AID 1224845; active means well fitted activation curve with a large enough effect in the signal ratio in the repeat runs, not every such curve was filed as active; the % refers to the signal ratio; further: on the % scale 0 is the no-effect control and ±100 the full control effect)
Method in brief: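 Wild-type CHO-K1 cells, plated overnight, exposed 3hr at 37C to 15 concentrations (0.76% DMSO final). Lysed, then HTRF anti-pH2AX (S139) cryptate and anti-H2AX-d2 antibodies, 24 hr room temperature; 665/620 nm emission read.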

[9] = qHTS assay to identify small molecule agonists of the hypoxia (HIF-1) signaling pathway (AID 1224846; active means well fitted activation curve with a large enough effect in the signal ratio in the repeat runs, not every such curve was filed as active; the % refers to the signal ratio; further: on the % scale 0 is the no-effect control and ±100 the full control effect)
Method in brief: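 In ME-180 cells bearing an HRE-bla construct, 17 h treatment with DMSO-dissolved compounds at 37C was followed by CCF4-AM loading to quantify reporter induction.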

[10] = qHTS assay to identify small molecule agonists of H2AX - cell viability counter screen (AID 1224847; calls by dose curve; further: nearly all actives have a fitted effect of over 30% in size; further: potency means the concentration at half of the fitted maximal effect)
Method in brief: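 Quantitative HTS viability measurement: CHO-K1 wild-type cells in serum (10% FBS) medium, short 3 hr drug exposure at 37C with 0.76% DMSO, CellTiter-Glo luminescent detection.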

[11] = qHTS RealTime-Glo MT Cell Viability Assay in HEK293 cells - 32 hour (AID 1224868); further: nearly all actives have a fitted effect of over 50% in size; further: potency means the concentration at half of the fitted maximal effect
Method in brief: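 Assay medium contained NanoLuc luciferase plus cell-permeant prosubstrate, added with HEK293 cells at 600 cells/well. After 5 h at 37 C/5% CO2 compounds were added; plates stayed at 37 C for 40 h with serial luminescence reads.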

[12] = A CellTox Green Cytotoxicity Assay to monitor cytotoxicity in HEK293 cells - 0 hour (AID 1224869); further: on the % scale 0 is the no-effect control and ±100 the full control effect; nearly all actives have a fitted effect of over 50% in size
Method in brief: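 Homogeneous no-lysis format: HEK293 cell suspension mixed with CellTox Green reagent, seeded, incubated 5 h at 37 C/5% CO2, then dosed by pintool with compound in DMSO.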

[13] = qHTS RealTime-Glo MT Cell Viability Assay in HepG2 cells - 40 hour (AID 1224870); further: nearly all actives have a fitted effect of over 50% in size; further: potency means the concentration at half of the fitted maximal effect
Method in brief: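 HepG2 cells (600/well) mixed with RealTime-Glo MT reagent, settled 5 h at 37 C/5% CO2 before compound addition. Nonlytic NanoLuc luminescence from viable-cell prosubstrate reduction read repeatedly during 40 h treatment at 37 C.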

[14] = qHTS assay to identify small molecule antagonists of the constitutive androstane receptor (CAR) signaling pathway - cell viability counter screen (AID 1224837); further: on the % scale 0 is the no-effect control and ±100 the full control effect; nearly all actives have a fitted effect of over 45% in size
Method in brief: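 In quantitative HTS format, compounds at 15 concentrations were applied to HepG2 cells double-transfected with hCAR and CYP2B6-2.2kb under 50 nM CITCO stimulation; live-cell protease activity was read after 23 hr via CellTiter-Fluor.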

[15] = target: Nuclear receptor subfamily 1 group I member 3 (Homo sapiens) (UniProt Q14994); assay: qHTS assay to identify small molecule antagonists of the constitutive androstane receptor (CAR) signaling pathway (AID 1224838); further: on the % scale 0 is the no-effect control and ±100 the full control effect; nearly all actives have a fitted effect of over 40% in size
Method in brief: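 CITCO-stimulated (50 nM final) HepG2 cells stably transfected with hCAR and CYP2B6-2.2kb luciferase were exposed to compounds at 15 concentrations for 24 h at 37 C/5% CO2. A luciferase reagent was added and luminescence recorded after 30 min.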

[16] = qHTS RealTime-Glo MT Cell Viability Assay in HepG2 cells - 24 hour (AID 1224867); further: nearly all actives have a fitted effect of over 50% in size; further: potency means the concentration at half of the fitted maximal effect
Method in brief: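 qHTS, HepG2, 600 cells/well, RealTime-Glo (NanoLuc + prosubstrate) added with cells; 5 h preincubation; DMSO compound addition; 37 C; luminescence at 0/8/16/24/32/40 h.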

[17] = qHTS assay to identify small molecule antagonists of the estrogen related receptor signaling pathway with the pleiotropic PPARgamma coactivator (PGC) from Tox21 10K library (AID 1224841; call rule not given here)
Method in brief: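 In the PGC/ERR line, DMSO solutions of test chemicals are pin-delivered to 2,000 cells/well six hours after dispensing. Following eighteen hours' incubation, One-Glo reagent is added and luminescence recorded.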

[18] = qHTS assay to identify small molecule antagonists of the estrogen related receptor (ERR) signaling pathway from Tox21 library (AID 1224848)
Method in brief: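 Quantitative high-throughput format: ERR reporter cells (2,000/well) pre-incubated 6 h, treated 18 h at 37 C with compounds in DMSO alongside positive and negative controls, then read by ONE-Glo luminescence.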

[19] = qHTS assay to identify small molecule agonists of the estrogen related receptor (ERR) signaling pathway from Tox21 library (AID 1224849; calls by dose curve; further: on the % scale 0 is the no-effect control and ±100 the full control effect; nearly all actives have a fitted effect of over 15% in size); conditions: ERR reporter cell line, ONE-Glo luciferase, 18 h; at 92.4 µM (top of the series) unless noted
Method in brief: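 Reporter cells (ERR, NTP source) treated with Tox21 10K compounds 18 h, 37 C. Readout: ONE-Glo luminescence, 30 min RT.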

CCOc1ccc(N=Nc2ccc(/C=C/c3ccc(N=Nc4ccc(OCC)cc4)cc3S(=O)(=O)O)c(S(=O)(=O)O)c2)cc1
inactive: Potency [2] | Potency [4] | Potency [6] | Potency [7] | Potency [8] | Potency [9] | Potency [10] | Potency [11] | Potency [12] | Potency [13]
active: Potency [1] 24 µM | Potency [3] 24 µM | Potency [5] 47.8 µM

CC(C)Nc1ccc(NC(C)C)c2c1C(=O)c1ccccc1C2=O
inactive: Potency [14] | Potency [15] | Potency [9] | Potency [16] | Potency [11] | Potency [12] | Potency [13]
active: Potency [1] 20.1 µM | Potency [2] 33 µM | Potency [10] 26.3 µM

CCCCCCCCCCCc1ccccc1
inactive: Potency [1] | Potency [2] | Potency [14] | Potency [15] | Potency [5] | Potency [6] | Potency [7] | Potency [8] | Potency [9] | Potency [10] | Potency [16] | Potency [11] | Potency [12] | Potency [13]

C/C=C/C=C/CO
inactive: Potency [1] | Potency [2] | Potency [3] | Potency [5] | Potency [6] | Potency [7] | Potency [8] | Potency [9] | Potency [10] | Potency [16] | Potency [12] | Potency [13]

Nc1ccc(N)c2c1C(=O)c1ccccc1C2=O
active: Potency [1] 15.4 µM | Potency [2] 17.8 µM | Potency [3] 17.2 µM | Potency [5] 19.3 µM | Potency [17] 24.3 µM | Potency [10] 50.5 µM | Potency [18] 43.3 µM
inactive: Potency [4] | Potency [7] | Potency [9] | activity change, positive = activation [19] -37.5% | Potency [16] | Potency [12] | Potency [13]

C#C[C@]1(O)CC[C@H]2[C@@H]3CCc4cc(OC5CCCC5)ccc4[C@H]3CC[C@@]21C
active: Potency [7] 15.1 µM | Potency [10] 49.2 µM | Potency [11] 23.9 µM
inactive: Potency [1] | Potency [2] | Potency [3] | Potency [5] | Potency [8] | Potency [12] | Potency [13]

Cc1ccc(C(=O)Oc2ccc(C(O)CNC(C)(C)C)cc2OC(=O)c2ccc(C)cc2)cc1 (configuration not stated)
inactive: Potency [1] | Potency [2] | Potency [3] | Potency [5] | Potency [7] | Potency [9] | Potency [10] | Potency [12]
active: Potency [6] 0.0473 µM | Potency [16] 21.3 µM | Potency [13] 23.9 µM

CC/C=C\CCOC(=O)CC
inactive: Potency [1] | Potency [2] | Potency [3] | Potency [5] | Potency [6] | Potency [7] | Potency [8] | Potency [9] | Potency [10] | Potency [16] | Potency [11] | Potency [12] | Potency [13]
